The source of these data is publication PMC7819943, “Rice protein-binding microarrays: a tool to detect cis-acting elements near promoter regions in rice”.

In all, about 68,000 sequences were measured (“fluorescence intensity (a.u.)”: median about 9,100, highest 2% from about 16,000 on). The sample holds the highest values, similar sequences and a random draw of the others, so the mix is not that of the screen.

The target of this assay is OsWRKY34 (Oryza sativa, UniProt Q0JBA9 1-250). Nature of the assay: protein-binding microarray (RPBM); PBS, 2% BSA, 51.3 ng/ul salmon testes DNA, 50 uM zinc acetate, 200 nM TF, 25 C, 1 h; high values mean tight binding. As to conditions: protein: recombinant; tags: N-terminal polyhistidine and DsRed monomer fusion (pET32a); label: CyDye5-dUTP incorporated in the synthesized complementary strand; 3' TTTTT single-stranded linker to array surface; dsDNA, one strand shown. In a few lines: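 In PBS with 2% BSA, salmon testes DNA and 50 µM zinc acetate, 200 nM protein was incubated on a custom Agilent array at 25 °C for 1 h and then washed off. The array had been made double-stranded by primer extension with Cy5-dUTP and blocked with 2% BSA. The proteins were transcription factors fused N-terminally to polyhistidine and DsRed, expressed in E. coli BL21-CodonPlus and purified on Ni–NTA. The binding signal is per-feature fluorescence intensity (arbitrary units) from an Axon 4000B scanner.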
Chain of OsWRKY34 (Q0JBA9 entry or part of it): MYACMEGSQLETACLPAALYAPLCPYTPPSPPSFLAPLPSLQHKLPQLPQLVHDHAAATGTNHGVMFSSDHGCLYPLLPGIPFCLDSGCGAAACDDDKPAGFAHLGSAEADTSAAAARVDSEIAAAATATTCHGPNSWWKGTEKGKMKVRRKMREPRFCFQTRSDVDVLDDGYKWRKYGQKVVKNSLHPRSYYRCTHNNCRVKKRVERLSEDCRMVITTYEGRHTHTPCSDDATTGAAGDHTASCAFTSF
In the case of “GGTCTTGTCTGTTGTGTTAGCCATTTGTACCAACTCATGACGGAGTCACCTAGTGCAG”, the binding signal was 12000 fluorescence intensity (a.u.).
Then “CACATTGCGTCTTGTAGTCTGTATTGTAGCTGACTATATACGGAGTCACCTAGTGCAG”, with 8820 fluorescence intensity (a.u.).
Take “TGTAGTTGTGAGTGTATTCGTTTGTACTGTTTTTTTTATACGGAGTCACCTAGTGCAG”: the binding signal was 11900 fluorescence intensity (a.u.).
Then “TCGCTCTCGTTGGATTCGGTTTGGTTTGGTTTGGGCCATGCGGAGTCACCTAGTGCAG”, with 18700 fluorescence intensity (a.u.).
With “GTATTTAATTAGCTCCTCGTCTTGTTCTGCTAAGCTACTACGGAGTCACCTAGTGCAG”, the binding signal is 9460 fluorescence intensity (a.u.).
Take “GTGGTGGTGGTGGTGGTGGTGGTGGTGGTGCACGGCCATGCGGAGTCACCTAGTGCAG”: the binding signal is 16400 fluorescence intensity (a.u.).
For “CATCCGTATTTTAATGTATGACACCGTTGACTTTTCGACTCGGAGTCACCTAGTGCAG”, the binding signal was 19100 fluorescence intensity (a.u.).
Take “GTTTGACATGCAGACTTGATTCTATCACCTATAGCATCTGCGGAGTCACCTAGTGCAG”: the binding signal was 28100 fluorescence intensity (a.u.).
The figure for “GGATTGGGGAGTGATTCGGTTTGTTCTTGATTTTGATTTTCGGAGTCACCTAGTGCAG” is 15700 fluorescence intensity (a.u.).
Consider “TTTTGTCTCTTTCTGCTGCTGGAGTAGTATTGTTCATTTACGGAGTCACCTAGTGCAG”, for which the binding signal was 9050 fluorescence intensity (a.u.).
Take “TAAATCCACGACCCTTCAGCTATCTATCTCAGCTCCAATCCGGAGTCACCTAGTGCAG”: the binding signal was 8170 fluorescence intensity (a.u.).
Consider “GTTGAGGGACCCGCTGGATCTGGTTTTTGATTGAAGGATACGGAGTCACCTAGTGCAG”, for which the binding signal is 8800 fluorescence intensity (a.u.).
With “GACTTTTCGGTTCTTAAGCTGACTTATAATTAGTCTAAACCGGAGTCACCTAGTGCAG”, the binding signal was 8630 fluorescence intensity (a.u.).
For the sequence “CATTCTTGTCTGTAGCTTATTTGTTCGTGTTCATTAGTTTCGGAGTCACCTAGTGCAG”, the binding signal was 13500 fluorescence intensity (a.u.).
On to “GTTCTTTTGGGCAATCTCGTCTGTATTCCTTTGTCGTCTACGGAGTCACCTAGTGCAG”, for which the binding signal was 10800 fluorescence intensity (a.u.).
Take “GTCAACTGCCTATCCTAGATATCTATCACTACCGAAAGCCCGGAGTCACCTAGTGCAG”: the binding signal was 8930 fluorescence intensity (a.u.).
Take “GTTGACTCGCACTTTTTGTAATTATGTGTTACATGGTTTCCGGAGTCACCTAGTGCAG”: the binding signal is 8810 fluorescence intensity (a.u.).
The figure for “ATCCATCCATCTATTCGCTTCCCTTTCCTTGCACCTCTGCCGGAGTCACCTAGTGCAG” is 9050 fluorescence intensity (a.u.); for “GTCCAAGTTTGCCTTTCTCACTGGGGAGCGGGTGGGCTGTCGGAGTCACCTAGTGCAG” it is 21000 fluorescence intensity (a.u.); for “CTTTCTTTATTTCAAAAGTATGATACCGTTGACTTTTCACCGGAGTCACCTAGTGCAG” it is 24900 fluorescence intensity (a.u.).
Regarding “TTGCTTGTCTGTTTGTTTTATTTATTTATGACGTCATTATCGGAGTCACCTAGTGCAG”, the binding signal was 12600 fluorescence intensity (a.u.).
With “GTTGGTGTCCATCCGTTTCCGAGCCATTTTCATCCCTAATCGGAGTCACCTAGTGCAG”, the binding signal is 11600 fluorescence intensity (a.u.).
The figure for “CTCCCTCTGTTTCAAAATATTTGACACTGTTGACTTTTTACGGAGTCACCTAGTGCAG” is 11000 fluorescence intensity (a.u.).
Then “TTTCTGTTTAACGTCAACCCGGCTGTTTTCGCCCGGTCAACGGAGTCACCTAGTGCAG”, with 9040 fluorescence intensity (a.u.); and “GTATTGCAATTTTTTTTTGTTTGTGTTGTATCTGTTCTCTCGGAGTCACCTAGTGCAG”, with 8110 fluorescence intensity (a.u.); and “AATTATTTTCATTTGCTAAGTTACTATTTCGCATTTTTTTCGGAGTCACCTAGTGCAG”, with 8650 fluorescence intensity (a.u.).
In the case of “CGCGCCATCTCCATGTCATCGTCGTCGTCTGTGTCCCCTTCGGAGTCACCTAGTGCAG”, the binding signal is 10700 fluorescence intensity (a.u.).
With “GGTTTGTTTGTCGTTCATGTGACGAGCGCATCCGTTTTCCCGGAGTCACCTAGTGCAG”, the binding signal was 9140 fluorescence intensity (a.u.).
For the sequence “AATGTTATTACTATGCCTGGAACGTCACTTATGTATGTCTCGGAGTCACCTAGTGCAG”, the binding signal was 10500 fluorescence intensity (a.u.).
As to “GTGGACTTTTTTCCTTCTCCTTTTCCTTTGTGTTGTTTCGCGGAGTCACCTAGTGCAG”, the binding signal is 8860 fluorescence intensity (a.u.).
With “TGTGATTTGCACCGCATACTTTCCCCGACAATAGATCATCCGGAGTCACCTAGTGCAG”, the binding signal is 8850 fluorescence intensity (a.u.).
For the sequence “GATGACGTTGTTAACTTTTTATCACACGTTTGACCATTCGCGGAGTCACCTAGTGCAG”, the binding signal was 8510 fluorescence intensity (a.u.).
Turning to “GGTTCTTTGTTTCCGTTTGCTTTACCATTTTTGTTCCTTTCGGAGTCACCTAGTGCAG”, the binding signal was 10000 fluorescence intensity (a.u.).
In the case of “GTTCTCGATGTGTTCTAAAATTTTGTTGTTTATAATTTTTCGGAGTCACCTAGTGCAG”, the binding signal is 8190 fluorescence intensity (a.u.).
The figure for “CATGTCTATCTTTCTACTATTTATTTTTTTTTGGCAGAGACGGAGTCACCTAGTGCAG” is 12700 fluorescence intensity (a.u.); for “CGATTTCGACCAATCTAGCCGCTATGTGCACTCCTTTTCCCGGAGTCACCTAGTGCAG” it is 12100 fluorescence intensity (a.u.); for “GTGCGTGGGGCGAAGGGAGGGGAAGAAGAAGAAGGAGAAGCGGAGTCACCTAGTGCAG” it is 8080 fluorescence intensity (a.u.).
“AAACCCTCTCTCTCTCTCTCTCTCACACACACACGCAAACCGGAGTCACCTAGTGCAG”: the binding signal was 10300 fluorescence intensity (a.u.).
With “GTCTTTTGATGCGACGCGATGTGACTCGCCCGACCCAACTCGGAGTCACCTAGTGCAG”, the binding signal was 8940 fluorescence intensity (a.u.).
“CCGCCACATGCTGCTGCCGCCCCAGCCGTCGGCTGCTTCTCGGAGTCACCTAGTGCAG”: the binding signal was 8560 fluorescence intensity (a.u.).
“TATTCACGGCTGCACTTATTTTGGGACGGAGGTAGTATTTCGGAGTCACCTAGTGCAG”: the binding signal is 8070 fluorescence intensity (a.u.).
Turning to “CTTAACGGCCCATTTATCTTGTCTCTCTGGCCCACCTGCACGGAGTCACCTAGTGCAG”, the binding signal was 12300 fluorescence intensity (a.u.).
